Screening data deposited in PubChem BioAssay by National Center for Advancing Translational Sciences (NCATS).
KB-3-1 cytotox = KB-3-1 parental cell cytotoxicity | KB-3-1 viability, CellTiter-Glo ATP luminescence, 72 h | Potency, µM (titrated, usually from 46.1 µM), most hits filed as cytotoxic | actives 1.4% (n = 400,000) | AID 1347075; further: on the % scale 0 is the no-effect control and ±100 the full control effect; nearly all actives have a fitted effect of over 60% in size
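Cytotoxicity in the drug-sensitive parental line KB-3-1 was scored as loss of CellTiter-Glo luminescence following 72 h incubation with compound. Values come from curve fitting of normalized concentration-response data.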
MCF10A rerep = induces DNA re-replication in MCF 10a normal breast cells. Potency, µM (doses to about 46.1 µM), inactives show top-dose activity, positive = re-replication, hits mostly activators. actives 2.9% (n = 350,000). MCF 10A DNA re-replication, Hoechst nuclear intensity, 48 h; further: % of control where 0% means no effect; nearly all actives have a fitted effect of over 50% in size
SW480 rereplic = DNA re-replication induction in SW480 cells; Potency, µM (highest dose often 46.1 µM), inactives show at the top dose re-replication activation, usual class: activators; actives 1.8% (n = 340,000); AID 624297; SW480 DNA re-replication, Hoechst DNA content imaging, 48 h; further: % of control where 0% means no effect; nearly all actives have a fitted effect of over 55% in size
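Cells (250 per well) received 23 nL compound or DMSO by pin tool and were kept 48 hr at 37 C, 5% CO2. Nuclei were then stained with Hoechst for 40 min and scanned for DNA content.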
PINK1 expr mod = changes PINK1 expression; actives 0.2% (n = 410,000); PINK1 immunofluorescence, high-content cytometry, 24 h; Potency, µM (doses to about 76.6 µM), for the others: at the top dose activation (PINK1 increase), actives largely listed as activators; active means well fitted activation curve with a large enough effect; inconclusive means small, poorly fitted or top-dose-only effect; cell line not stated here; further: % of control where 0% means no effect; nearly all actives have a fitted effect of over 65% in size
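A stable cell line was treated with compounds at 5 concentrations for 24 hours, with CCCP as control. PINK1 levels and mitochondrial localization were measured by immunofluorescence with mitochondrial, cell and nuclear markers after fixation, read by laser-scanning cytometry.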
KB-V1 cytotox = kills drug-selected multidrug resistant KB-V1 cells. KB-V1 MDR cells viability, CellTiter-Glo, 72 h. Potency, µM (titrated, usually from 46.1 µM), hits mostly cytotoxic. actives 3.4% (n = 400,000). AID 1347076; further: on the % scale 0 is the no-effect control and ±100 the full control effect; nearly all actives have a fitted effect of over 60% in size
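Drug-selected KB-V1 cells, grown in DMEM lacking phenol red with 10% FBS, receive compound titrations; after three days at 37 degrees C, surviving cell ATP is quantified by CellTiter-Glo luminescence and responses normalized and curve-fitted.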
TSG101-PTAP inh = blocks PTAP/TSG101 interaction to inhibit HIV-1 budding; Fluorescence polarization, FITC-PTAP peptide / Tsg101 binding; Potency, µM (top dose mostly 115 µM), inactives show at the top dose activity change, negative = inhibition, most hits filed as inhibitors; 340,000 tested, under 10 active; active means well fitted inhibition curve with a large enough effect in the main read-out, with a control signal flat, not every such curve was filed as active; inconclusive means small, poorly fitted or top-dose-only effect, or effect the other way, or a change in a side signal; inactive means no such curve, though single readings can be large or run the other way; further: % of control where 0% means no effect
Target sequence (Q99816 whole entry, looked up): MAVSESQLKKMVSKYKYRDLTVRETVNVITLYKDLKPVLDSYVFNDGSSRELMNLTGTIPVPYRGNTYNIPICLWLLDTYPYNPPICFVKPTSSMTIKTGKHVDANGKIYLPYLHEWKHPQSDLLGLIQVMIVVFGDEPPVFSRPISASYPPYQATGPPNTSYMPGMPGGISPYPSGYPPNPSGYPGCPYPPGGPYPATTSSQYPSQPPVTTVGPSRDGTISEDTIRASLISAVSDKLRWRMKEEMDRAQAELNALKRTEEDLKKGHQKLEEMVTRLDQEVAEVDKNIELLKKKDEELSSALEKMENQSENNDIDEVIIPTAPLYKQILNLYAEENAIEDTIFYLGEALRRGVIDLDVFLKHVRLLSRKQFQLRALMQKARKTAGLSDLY
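Fluorescence anisotropy tracks displacement of a FITC-tagged PTAP peptide (50 nM) from the Tsg101 binding domain (10 uM), following a 20 min room-temperature incubation at pH 7.5.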
Starred values were filed as active, the others as inactive; i = inactive; ? = inconclusive; nt = not tested or not shown; [ ] = another dose, or the depositor's remark. An excerpt weighted towards active compounds, which were near 6.8% of everything screened. Unless noted, the call rests on the fitted dose curve; in most records, active means well fitted curve in the direction sought with a large enough effect; inconclusive means small, poorly fitted or top-dose-only effect, or another doubt; inactive means no such curve, though single readings can be large; an effect the other way counts as inactive or inconclusive. Potency means the concentration at half of the fitted maximal effect.

SMILES	KB-3-1 cytotox	MCF10A rerep	SW480 rereplic	PINK1 expr mod	KB-V1 cytotox	TSG101-PTAP inh
CCOC(=O)/C(=C\c1cccc(O)c1)c1nc2sc(C)c(C)c2c(=O)[nH]1	?	2.31µM*	?	-0.5%	?	-0.3%
C=CCC[C@@H](Cc1ccc(F)cc1)C(=O)OC[C@@H](Cc1c[nH]c2ccccc12)NC(=O)[C@H](CC=C)CC(=O)N(CCO)Cc1ccccc1	?	23.1µM*	?	3.3%	20.6µM*	-4.0%
CC(C)CCNC(=O)c1ccc2c(c1)N(Cc1ccccc1F)C(=O)c1ccccc1S2=O (stereo not drawn)	i	nt	nt	0.2%	i	nt
COC(=O)c1ccc2c(c1)C(C)(C)C(/C=C/c1ccc(OC)c(OC)c1OC)=[N+]2C	5.17µM*	?	4.7%[9.22 µM]	-1.9%	i	-0.3%
CC(=O)c1ccc(NS(=O)(=O)c2ccc3[nH]c(=O)[nH]c3c2)cc1	i	nt	nt	-1.2%	i	nt
O=C(Nc1cc2c(cc1Cl)OCCCO2)c1ccc(F)cc1	i	-2.9%	-119.7%	0.9%	16.4µM*	-1.9%
CCS(=O)(=O)N1CCCC(C(=O)NCCc2ccc(C)cc2)C1 (stereo not drawn)	i	-66.9%	13µM*	-0.2%	?	-6.5%
CC(=O)c1ccc(NC(=O)CSC2=Nc3ccccc3N=C(c3ccc(F)cc3)C2)cc1	i	nt	nt	2.7%	i	nt
COc1ccccc1-c1c(C#N)c(N)nc2c1CCc1ccccc1-2	13µM*	?	20.6µM*	11.6%	16.4µM*	-1.5%
O=C(c1cc(NC(=O)C23CC4CC(CC(C4)C2)C3)cc(NC(=O)C23CC4CC(CC(C4)C2)C3)c1)N1CCCCC1	?	12.9%	13µM*	-1.5%	?	-2.7%
Cc1ccc(NC(=O)c2cc(S(=O)(=O)NC3CCCCC3)ccc2F)cc1Cl	nt	nt	nt	28.3%	nt	nt
CC1CCN(c2nc(Cl)nc(Nc3ccc([N+](=O)[O-])cc3)n2)CC1	i	5.17µM*	-3.2%	-5.0%	i	-0.2%
CCc1ccc(-n2nc(CO)c(C(=O)NCCCCc3ccccc3)n2)cc1	nt	nt	nt	-0.5%	nt	nt
COc1ccc(OC)c(NC(=O)CCc2c(C)nc3c(c(C)nn3C(C)(C)C)c2C)c1	i	nt	nt	-2.1%	i	nt
NNc1nnc2c3cc(F)ccc3n(CCc3ccccc3)c2n1	23.1µM*	?	4.11µM*	?	?	-1.1%
COc1ccc(/C=N/NC(=S)NC2CCS(=O)(=O)C2)cc1 (stereo not drawn)	i	6.4%	-2.8%	0.9%	i	0.1%
Cc1ccc(NC(=O)N2CCC(CN3CCCCCC3)CC2)c(Cl)c1	nt	nt	nt	0.4%	nt	nt
Cc1cc(F)ccc1NC(=O)C1CCCN(S(=O)(=O)c2ccc3c(c2)CCCC(=O)N3)C1 (stereo not drawn)	i	nt	nt	-1.2%	i	nt
CC1C(=O)C(C)C(c2ccc(Br)cc2)NC1c1ccc(Br)cc1 (stereo not drawn)	i	23.1µM*	?	?	i	2.8%
O=C(Nc1ccc(S(=O)(=O)N2CCCC2)cc1)c1ccc(CN2CCc3ccccc3C2)cc1	?	?	20.8%	1.8%	?	-3.1%
C=CCC[C@H](Cc1ccc(F)cc1)C(=O)OC[C@H](Cc1c[nH]c2ccccc12)NC(=O)[C@@H](CC=C)CC(=O)N[C@@H](CO)Cc1ccccc1	?	?	-5.7%	-1.3%	i	-3.1%
Cc1ccc(NC(=O)CSc2nnnn2-c2ccc3c(c2)OCO3)cc1C	i	16.4µM*	?	2.5%	i	-5.3%
O=C(NC1CCCC1)C(c1ccc(F)cc1)N(Cc1ccccc1Cl)C(=O)CCl (stereo not drawn)	?	?	?	-2.0%	14.6µM*	-7.6%
COc1ccc(C2CC(c3ccccc3)=NN2c2ccc(S(N)(=O)=O)cc2)cc1OC (stereo not drawn)	i	16.4µM*	23.1µM*	-2.2%	i	-1.5%
COC(=O)C12OCC34C(CC5C(C)=C(O)C(=O)CC5(C)C3C(O)C1O)OC(=O)C(OC(=O)C=C(C)C)C24 (stereo not drawn)	0.206µM*	?	?	-5.6%	7.31µM*	-6.1%
SMILES	KB-3-1 cytotox	MCF10A rerep	SW480 rereplic	PINK1 expr mod	KB-V1 cytotox	TSG101-PTAP inh
Cc1cccc(-c2nc(S(=O)(=O)c3ccc(Cl)cc3)c(N3CCCCCC3)o2)c1	i	nt	nt	-0.7%	i	nt
COc1ccc(/C=N/Nc2nonc2N)cc1	?	-0.2%	-9.4%	-7.0%[38.3 µM]	20.6µM*	-1.2%
COCCNC(=O)C1(C)Cc2c(-c3cccc(C(F)(F)F)c3)ccnc2O1 (stereo not drawn)	?	nt	nt	7.1%	i	nt
O=[N+]([O-])c1ccccc1S(=O)(=O)N1CCN(c2nc(-c3cccs3)nc3ccccc23)CC1	i	nt	nt	-0.7%	i	nt
Cc1cccc(-c2nc(N3CCN(c4ccc(F)cc4)CC3)c3ccccc3n2)c1	i	nt	nt	0.8%	i	nt
COC(=O)c1cccc(S(=O)(=O)N(Cc2ccco2)Cc2cc3cc(OC)ccc3[nH]c2=O)c1	i	?	4.1%	1.7%[38.3 µM]	16.4µM*	-0.5%
CCN(Cc1ccncc1)Cc1ccc2c(c1)CN(C(=O)c1ccc(C#CC(C)(C)O)o1)CCO2	nt	nt	nt	0.4%	nt	nt
Oc1c(Cl)cc(CN2CCOCC2)c2cccnc12	?	11.6µM*	?	?	i	-3.1%
Cc1noc(C)c1C(=O)N1CCCC(C(=O)c2cccc(C(F)(F)F)c2)C1 (stereo not drawn)	i	-1.7%	5.8µM*	6.2%	i	-0.1%
COc1ccc(-c2ccc(-c3cc(=O)oc4cc(OC)c(OC)c(OC)c34)cc2)cc1F	i	?	-16.2%	-0.6%	i	-1.0%
Cn1c(CC2C(=O)Nc3ccc(Br)cc32)nc2ccccc2c1=O (stereo not drawn)	?	?	-1.3%	-2.2%	10.3µM*	-2.9%
CCOC(=O)c1sc(NC(=O)c2ccc(S(=O)(=O)N3CCOCC3)cc2)nc1-c1ccccc1	i	5.6%	18.4µM*	5.2%	i	-2.9%
Cc1cc(C)cc(NC(=O)Cc2noc3ccccc23)c1	?	nt	nt	0.2%	?	nt
CCOC(=O)C1CCCN(C(=O)CNS(=O)(=O)c2ccc(Br)s2)C1 (stereo not drawn)	i	-2.8%	0.9%	-0.5%[38.3 µM]	20.6µM*	-3.6%
O=C(OC(c1ccccc1)c1nccc2ccccc12)c1cc([N+](=O)[O-])cc([N+](=O)[O-])c1 (stereo not drawn)	i	?	?	-0.5%	8.2µM*	-0.8%
O=C(O)c1sc2cc(C(F)(F)F)cnc2c1-c1ccccc1	i	5.5%	-5.6%	4.3%	i	-10.5%
CCn1cc(Cl)c(C(=O)N2N=C3/C(=C/c4cccs4)CCCC3C2c2cccs2)n1 (stereo not drawn)	?	23.3%	18.4µM*	-8.8%[38.3 µM]	20.6µM*	4.7%
